Common to all, as to experiment: NCI-60 one-dose screen, 48 h (100 = growth as untreated, 0 = no growth, -100 = all killed)
What all share (conditions): 10 µM unless noted

Assay [1] deals with NCI-H23 lung.
Assay [2] has as its system NCI-H226 lung.
Assay [3] relates to NCI-H322M lung.
For assay [4], the system named is HOP-62 NSCLC.
The test system of assay [5] is NCI-H460 lung.
Assay [6] has as its system HOP-92 NSCLC.
In assay [7] the test system is 786-0 renal.
Assay [8] deals with COLO 205 colon.
Assay [9] relates to DU-145 prostate.
Assay [10] has as its system K-562 leukemia.
For assay [11], the system named is MALME-3M melanoma.
Assay [12] concerns MDA-MB-231 breast.
Assay [13] relates to SF-268 CNS.
Assay [14] has as its system SF-295 CNS.
Assay [15] concerns SF-539 CNS.
Assay [16] concerns M14 melanoma.
The test system of assay [17] is RXF 393 renal.
In assay [18] the test system is UACC-257 melanoma.

Our source for the growth values is PubChem BioAssay (NCI).

The panel holds about 83,000 compounds, 20% with a hit somewhere; the sample as a whole holds those more often.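 Activity criterion: percent growth below 10, measured after cells in 96-well plates were exposed to a single compound concentration for 48 hours.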 Values without a mark were called inactive. Active and inactive are the calls of the source.

Turning to `COc1ccc(C(=O)/C=C/c2ccc(C)cc2)cc1OC`, the growth in [1] is 78.3%; in assay [2] it was 74.4%; in [3] it was 74.6%; in assay [4], 79%; in assay [5], 80.9%; in [6] it was 52.5%. The growth is 85.3% in assay [7]; 82.8% in assay [8]; 11.3% in assay [9]; 21.1% in [10]; 101% in assay [11]; 90.7% in assay [12]. Also, the growth was 57.3% in assay [13], 101% in assay [14], 70.3% in assay [15] and 99.2% in assay [16].
Regarding `CC(=O)N1N=C(c2ccc(C(F)(F)F)cc2)CC1c1ccc2c(c1)OCO2` (stereo not given), the growth in assay [1] is 79.2%; in assay [2] it was 96.5%; in [3], 84.8%; in assay [4], 102%; in [5] it was 85%; in assay [6] it was 77.5%. Further, the growth in [7] was 87.4%; in [8], 100%; in assay [9], 113%; in assay [10], 73.8%; in [12], 82.3%; in assay [17], 107%. The growth in assay [13] is 104%; in [14], 67.1%; in [15] it was 101%; in [18], 102%; in assay [16], 69.7%.
With `O=C1/C(=C\c2coc3ccccc3c2=O)c2ccccc2N1c1c(Cl)cccc1Cl`, the growth in assay [1] was 55.4%; in [2] it was 90.7%; in assay [3], 73.7%; in [4], 68.2%; in assay [5], 19%; in assay [6], 32.1%. The growth is 27% in assay [7]; 55.3% in [8]; 24.6% in assay [9]; 83.8% in [11]; 60.5% in assay [12]; 44.1% in [17]. Moreover, the growth was 32% in assay [13]; -12% (active) in assay [14]; 49.4% in assay [15]; 61.2% in [18]; 43.4% in [16].
As to `O=C(Nc1nc2ccc(OC(F)(F)F)cc2s1)c1ccc(F)cc1`, the growth in [1] is -34.7% (active); in assay [2], 20.6%; in assay [3], 30%; in assay [4] it was 26.1%; in assay [5], -13.1% (active); in assay [6], -14% (active). In addition, the growth is 16.2% in [7]; -17.4% (active) in assay [8]; 9.01% (active) in [10]; 10.9% in [11]; 27.1% in [12]; 48.5% in assay [17]. For the same molecule, the growth in assay [13] was 8.27% (active); in [14] it was 4% (active); in assay [15], 21.5%; in assay [18] it was 22.3%; in assay [16], 37.3%.
Turning to `CC(=O)Nc1cc2c3c(cccc3c1)-c1ccccc1-2`, the growth was 89.1% in assay [1]; 37.4% in assay [2]; 79.9% in assay [3]; 103% in assay [4]; 64.4% in [5]; 78.9% in assay [6]. Also, the growth in assay [7] was 50.4%; in assay [8], 107%; in assay [9] it was 97.7%; in assay [10], 71.9%; in [12] it was 67.5%; in assay [17] it was 92.4%. The growth is 39% in assay [13]; 92.9% in assay [14]; 39.7% in [15]; 88.8% in [18]; 99.6% in [16].
Take `CCOC(=O)CCN(c1c(Cl)ssc1=O)C(C)C`: the growth in [1] was 105%; in assay [2], 112%; in [3] it was 102%; in [4] it was 106%; in [5] it was 106%; in assay [6], 97%. Besides, the growth was 98.9% in assay [7]; 115% in [8]; 100% in [9]; 106% in assay [10]; 111% in [11]; 104% in assay [12]. Further, the growth in assay [17] is 87.8%; in assay [13], 113%; in assay [14] it was 119%; in assay [15], 97.7%; in assay [18], 95.5%; in [16], 84.7%.
Consider `COc1cc(C2CC(C3C(=O)N(C)C(=O)N(C)C3=O)=NN2c2cc(Cl)cc(Cl)c2)cc(OC)c1OC` (stereo not given), for which the growth in assay [1] is 93.5%; in [2], 85%; in assay [3], 104%; in assay [4], 89.7%; in assay [5] it was 94.5%; in assay [6], 88.5%. The growth in assay [7] was 99.6%; in assay [8] it was 99.7%; in [9], 107%; in assay [10], 88.4%; in assay [11], 89.1%; in assay [12], 103%. Also, the growth in [17] was 99.3%; in [13], 103%; in assay [14], 84.4%; in [15], 96%; in assay [18], 74.2%; in assay [16], 89.3%.
Consider `COC(=O)[C@H](CCCCNC(=O)OCc1ccccc1)NC(=O)[C@@H](NC(=O)Nc1cc(C(F)(F)F)cc(C(F)(F)F)c1)C(C)C`, for which the growth in assay [1] is -45.6% [100 µM] (active); in assay [2], 39% [100 µM]; in [3], 19.9% [100 µM]; in [4], -84.2% [100 µM] (active); in assay [5], -23.1% [100 µM] (active); in assay [6], -69.5% [100 µM] (active). The growth in [7] was -91.7% [100 µM] (active); in assay [8], -12.8% [100 µM] (active); in assay [9] it was -82.2% [100 µM] (active); in assay [10], -18.9% [100 µM] (active); in [11], -61.4% [100 µM] (active); in assay [12], -87.8% [100 µM] (active). For the same molecule, the growth in [17] was -90.8% [100 µM] (active); in assay [13] it was -85% [100 µM] (active); in assay [14] it was -65.5% [100 µM] (active); in assay [18], -78.5% [100 µM] (active); in [16], -75.6% [100 µM] (active).
Consider `CCN(CC)CCNCC(=O)Oc1ccc(/C=C/C(=O)CC(=O)/C=C/c2ccc(OC(=O)CNCCN(CC)CC)c(OC)c2)cc1OC`, for which the growth in assay [1] was 5.35% (active); in assay [2], 21%; in [3], 55.4%; in assay [4], 34%; in [5], 3.7% (active); in [6] it was 39.1%. Besides, the growth in assay [7] was -34.9% (active); in [8] it was 17.1%; in assay [9] it was -56.6% (active); in assay [10], -37.7% (active); in [11] it was -0.278% (active); in assay [12] it was 14%. Besides, the growth in [17] is -73% (active); in assay [13], 13.5%; in [14], 27.3%; in assay [15], -35.9% (active); in assay [18], 53.7%; in [16], -18.6% (active).
